This is a sample that favours compounds with a hit; in the whole collection about 12% have one here.
Sm TGR block – S. mansoni TGR enzyme inhibition. Q962Y6. purified TGR, DTNB reduction, TNB absorbance 405 nm. Potency, µM (highest dose often 114 µM), without a hit: at the highest dose activity change, negative = inhibition, hits mostly inhibitors. 360,000 tested, 3% active; active means well fitted inhibition curve with a large enough effect; inconclusive means small, poorly fitted or top-dose-only effect; inactive means no such curve, though single readings can be large or run the other way; further: potency means the concentration at half of the fitted maximal effect; on the % scale 0 is the no-effect control and ±100 the full control effect; nearly all actives have a fitted effect of over 60% in size
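TGR 20 nM + NADPH 100 uM (dispensed conc.), cpd preinc 15 min RT; start with NADPH (500 uM addition) then DTNB (15 mM addition). Kinetic TNB absorbance, 405 nm filter. Four-parameter Hill fit across titration.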
Cycloheximide cs – counter-screen for Shiga toxin inhibitors: cycloheximide protein synthesis inhibition | cell reporter, cycloheximide protein synthesis inhibition counterscreen | max response, % | 300,000 tested, 12% active; in the data active means max response mostly above about 13%, no sharp cut-off; inactive means mostly below about 14%; further: read at 38.3 µM for the half of the compounds with a filed dose; 0% is about no effect
FMDV inh – antivirals against foot and mouth disease virus. FMDV antiviral cell-based qHTS. Potency, µM (titrated, usually from 57.9 µM), for inactives: top-dose activity change, negative = inhibition, most hits filed as inhibitors. 410,000 tested, 1.2% active. AID 1159524; calls by dose curve; tested in HEK293T cells; further: read-out not given here; potency means the concentration at half of the fitted maximal effect; on the % scale 0 is the no-effect control and ±100 the full control effect; nearly all actives have a fitted effect of over 45% in size
Shiga toxin inh – inhibitors of Shiga toxin in Vero cells; Vero cells, Shiga toxin protein synthesis inhibition reporter; inhibition, % at 38.7 µM; 290,000 tested, 9.2% active; AID 2315; in the data active means inhibition mostly above about 28%, no sharp cut-off; inactive means mostly below about 43%; further: 0% is about no effect
* hit, by the source's call; ? = inconclusive; · = no result shown; + = active, no number.

SMILES | Sm TGR block | Cycloheximide cs | FMDV inh | Shiga toxin inh
CCOC(=O)NCc1ccc2c(c1)cc(C)n2C | 5.5% | 15.0* | -7.5% | 22.9
CN(C)c1ccc(NC(=O)c2ccc([N+](=O)[O-])cc2Cl)cc1 | 0.0% | 46.2* | 23.7% | 75.3*
CN(C)c1ccc(-c2cc(NCc3ccccc3)ncn2)cc1 | · | · | 9.6% | ·
Cc1ccc(-c2nnnn2CS(=O)(=O)c2ccccc2)cc1 | 7.1% | 19.2* | 51.3% | 19.7
COc1ccccc1N1C(=O)C2CCC(c3ccccc3)CC2C1=O (stereo unspecified) | -2.5% | -5.7 | 22.4µM* | -13.7
COc1ccc(C2=NN(C(=S)Nc3ccccc3)C(c3ccccc3)C2)cc1 (stereo unspecified) | 0.0% | -2.4 | 5.9% | 0.7
CCOC(=O)c1c[nH]c2c(Cl)c(Cl)ccc2c1=O | -3.0% | -1.4 | 5.1% | -20.3
O=C(/C=C/Nc1ccccc1Oc1ccccc1)c1ccco1 | -27.0% | 51.5* | -12.9% | 119.0*
Cc1ccc(S(=O)(=O)n2nc(C)c(S(=O)(=O)N3CCC(C)CC3)c2C)cc1 | ? | · | 21.6% | ·
O=C(Nc1ccc2c3c(cccc13)CC2)c1ccco1 | -22.6% | 18.8* | 16.6% | 52.9
Cc1ccc(N2CCN(C(=O)C3CCN(c4ncnc5c4nc4n5CCCCC4)CC3)CC2)c(C)c1 | -10.4% | · | ? | ·
CCOc1ccccc1CNC(=O)CCc1c(C)nn(-c2ccc(N3CCCC3)nn2)c1C | -0.8% | · | -6.3% | ·
C/C(=C\C(=O)c1ccc(Br)cc1)NNC(=O)c1ccc(O)cc1 | ? | 27.0* | 0.8% | 50.0*
CC(=O)Nc1ccc(C2=NN(CC#N)C(=O)SC2)cc1 | 46.2% | -3.0 | -2.0% | -23.1
COC(=O)C(CCSC)NC(=O)c1cc2c(n(-c3ccc(Cl)cc3)c1=O)CCCC2=O (stereo unspecified) | 7.2% | · | -17.6% | ·
CC(=O)C1=C(C)N(Cc2ccccc2)C(=O)N[C@H]1c1ccco1 | 17.8µM* | 3.7 | 2.2% | 2.6
CC(=O)NCCCC(=O)NNC1CC(=O)N(c2cccc(Cl)c2)C1=O (stereo unspecified) | 11.2µM* | -2.6 | -20.0% | -4.8
O=C(C1CCC1)N1CCc2cc(S(=O)(=O)N3CCN(c4ccccc4)CC3)ccc21 | -1.6% | · | 0.0% | ·
Cc1cc(C)cc(NC(=O)CSCc2cc(=O)c3cc(Cl)ccc3[nH]2)c1 | 2.9% | · | 3.1% | ·
CN1CCc2c(sc3c2C(=O)NC(c2cccs2)N3)C1 (stereo unspecified) | -21.1% | 33.6* | · | 35.1*
COc1ccc(-n2nc3ccccc3n2)cc1 | 2.8% | 24.1* | 124.5% | 53.0
CC(C)CCn1c(=O)[nH]c2ccccc21 | 15.2% | -1.4 | -19.6% | 1.3
CCOCCCNC(=O)Cn1nc(C)n2c(cc3cc(C)ccc32)c1=O | 2.9% | · | 5.4% | ·
Cc1ccc(SCC(=O)c2ccc(CC(=O)O)s2)cc1 | 29.9% | 19.5* | 17.5% | 24.1
Cc1cc(-c2csc(Nc3ccccn3)n2)ccc1F | 14.0% | 42.4* | -33.1% | 115.9*
SMILES | Sm TGR block | Cycloheximide cs | FMDV inh | Shiga toxin inh
CC(=O)Nc1cccc(O)c1 | 3.4% | · | -18.0% | ·
CCOc1cc(C(=S)N2CCCC2)ccc1OCc1ccccc1 | 2.7% | 5.0 | 8.6% | -8.0
COc1ccccc1CCNC(=O)c1ccc(Br)s1 | -6.9% | 37.1* | 21.4% | 63.4*
CC(=O)c1cccc(NC(=O)c2cc3ccccn3n2)c1 | 0.5% | 30.2* | 39.7% | 34.2
C=CCOc1ccc(/C=C2\SC(=Nc3cccnc3)NC2=O)cc1 | -0.5% | 10.3* | 22.1% | 22.1
O=C(NCCc1ccccc1)c1nc(-c2cccs2)no1 | · | 44.6* | 24.6% | 90.3*
COc1cc(CNc2ccc3[nH]c(=O)[nH]c3c2)ccc1OCc1ccc(Cl)cc1 | -26.8% | 29.4* | 9.2% | 45.1*
O=C(N/N=C/c1ccncc1)c1cc(-c2ccc(Br)s2)[nH]n1 | 3.7% | 31.7* | 5.1% | 39.7
O=C(NCc1ccc(/C=c2\sc3n(c2=O)CCN=3)o1)C(=O)Nc1ccccc1 | 35.5µM* | 20.0 | · | 25.7
O=C(c1cc(-c2ccccc2O)on1)N1CCc2ccccc2C1 | 8.0% | 24.9* | 39.9% | 50.5
CCC1(C2CCN(Cc3ccccc3Cl)CC2)NC(=O)N(CC2COc3ccccc3O2)C1=O (stereo unspecified) | · | · | -17.4% | ·
Cc1cc(C)nc(NC(=O)c2ccc(Br)s2)n1 | -2.9% | 1.0 | -2.0% | ·
CCn1cc(C(=O)NCCCOC)c(=O)c2cc(S(=O)(=O)N3CCc4ccccc4C3)ccc21 | -5.3% | · | -18.0% | ·
COc1cc(/C=N/N2CCOCC2)ccc1OC(=O)c1ccco1 | -7.8% | 25.5 | 4.5% | 6.2
CC(OC(=O)c1ccccc1C(=O)N(C)c1ccccc1)C(=O)Nc1ccc(C(N)=O)cc1 (stereo unspecified) | -7.0% | · | -5.5% | ·
CCOC(=O)C1CCCN(CCC(=O)Nc2cccc(C)c2)C1 (stereo unspecified) | 0.2% | 48.5* | 16.9% | 82.0*
O=C(Nc1nc2ccc(Cl)cc2s1)[C@@H]1CCCN1C(=O)c1cccs1 | 2.2% | 82.1* | 49.9% | 80.5*
CC(C)OC(=O)CSc1nnnn1-c1ccc2c(c1)OCCO2 | -4.3% | 35.4* | · | 64.1*
COc1cc(C)ccc1OCCOc1cc(C)ccc1Cl | -16.4% | 7.1 | -10.6% | 26.3
O=C(NCCO)C(=O)NCC(c1cccs1)S(=O)(=O)c1ccc(F)cc1 (stereo unspecified) | · | · | -18.4% | ·
CCOC(=O)N1CCN(S(=O)(=O)c2ccc(C(=O)N(CCCN(C)C)c3nc4ccc(Cl)cc4s3)cc2)CC1 | -5.3% | -6.1 | -10.0% | -22.8
Cc1nc2ccc(NC(=O)c3sccc3C)cc2s1 | 4.1% | 64.4* | -1.5% | 63.7*
CC(C)(C)NC(=O)NC(=O)COC(=O)COc1ccc(Cl)cc1Cl | -0.6% | -2.5 | -17.5% | 5.3
Cc1ccc2oc(C(=O)N3CCC(O)(c4cccc(C(F)(F)F)c4)CC3)c(C)c2c1 | 1.0% | 42.7* | 4.6% | 63.2*
Cc1nc2cc(Cl)c(Cl)cc2nc1C | -15.3% | 48.3* | 67.5% | +
SMILES | Sm TGR block | Cycloheximide cs | FMDV inh | Shiga toxin inh
C=CCn1c(SCC(=O)N2CCOCC2)nc2scc(-c3ccco3)c2c1=O | 4.47µM* | -1.6 | -15.1% | -3.3
O=c1c2ccccc2nc(/C=C/c2cccc3ccccc23)n1-c1ccccc1Cl | 6.1% | · | 22.4µM* | ·
CC(=O)Nc1ccc(OCc2cccc([N+](=O)[O-])c2)cc1 | -1.1% | 28.9* | 32.7% | 81.8*
Cc1csc(=NC(=O)c2ccccc2)n1C | 1.0% | 50.5* | 0.0% | 82.8*
O=C(c1cc2cc(Cl)ccc2[nH]1)N1CCc2ccccc2C1 | 5.5% | 8.0 | 37.6% | 6.9
CCOc1ccc(NC(=O)Cn2cc(C(=O)c3ccc(CC)cc3)c(=O)c3ccc(C)nc32)cc1 | 5.7% | · | -19.2% | ·
CCn1c(/C=C/c2ccc(O)cc2)nc2ccccc2c1=O | 3.5% | 9.8 | -25.7% | 8.9
O=C(COC(=O)c1ccccc1SCC(=O)N1CCCC1)Nc1ccccc1 | 7.0% | 17.4* | 2.3% | 42.9
Cc1cccc(CSCCNC(=O)Nc2ccccc2)c1 | 10.5% | 12.4 | 48.7% | 25.4
CC(C)c1nc(C(=O)N2CCc3c([nH]c4ccccc34)C2c2ccccn2)cs1 (stereo unspecified) | -0.9% | 9.1 | -12.7% | -1.1
